Reference: the supplement of paper PMC11732987, “Enantioselective OTUD7B fragment discovery through chemoproteomics screening and high-throughput optimisation” (Communications Chemistry, 2025)

What was measured:
Experiment in all cases: log2 ratio of Biotin-Ahx-Ub-VS probe labelling (fragment/DMSO); higher = less target engagement (more negative = stronger competition), active = hit call of the paper (q ≤ 0.05, log2 ratio ≤ -1)
Details in all cases: compound concentration: 200 uM; treatment time: 3 h
[1] = biological target: T1, USP19 (UniProt O94966)
T1 sequence (whole entry): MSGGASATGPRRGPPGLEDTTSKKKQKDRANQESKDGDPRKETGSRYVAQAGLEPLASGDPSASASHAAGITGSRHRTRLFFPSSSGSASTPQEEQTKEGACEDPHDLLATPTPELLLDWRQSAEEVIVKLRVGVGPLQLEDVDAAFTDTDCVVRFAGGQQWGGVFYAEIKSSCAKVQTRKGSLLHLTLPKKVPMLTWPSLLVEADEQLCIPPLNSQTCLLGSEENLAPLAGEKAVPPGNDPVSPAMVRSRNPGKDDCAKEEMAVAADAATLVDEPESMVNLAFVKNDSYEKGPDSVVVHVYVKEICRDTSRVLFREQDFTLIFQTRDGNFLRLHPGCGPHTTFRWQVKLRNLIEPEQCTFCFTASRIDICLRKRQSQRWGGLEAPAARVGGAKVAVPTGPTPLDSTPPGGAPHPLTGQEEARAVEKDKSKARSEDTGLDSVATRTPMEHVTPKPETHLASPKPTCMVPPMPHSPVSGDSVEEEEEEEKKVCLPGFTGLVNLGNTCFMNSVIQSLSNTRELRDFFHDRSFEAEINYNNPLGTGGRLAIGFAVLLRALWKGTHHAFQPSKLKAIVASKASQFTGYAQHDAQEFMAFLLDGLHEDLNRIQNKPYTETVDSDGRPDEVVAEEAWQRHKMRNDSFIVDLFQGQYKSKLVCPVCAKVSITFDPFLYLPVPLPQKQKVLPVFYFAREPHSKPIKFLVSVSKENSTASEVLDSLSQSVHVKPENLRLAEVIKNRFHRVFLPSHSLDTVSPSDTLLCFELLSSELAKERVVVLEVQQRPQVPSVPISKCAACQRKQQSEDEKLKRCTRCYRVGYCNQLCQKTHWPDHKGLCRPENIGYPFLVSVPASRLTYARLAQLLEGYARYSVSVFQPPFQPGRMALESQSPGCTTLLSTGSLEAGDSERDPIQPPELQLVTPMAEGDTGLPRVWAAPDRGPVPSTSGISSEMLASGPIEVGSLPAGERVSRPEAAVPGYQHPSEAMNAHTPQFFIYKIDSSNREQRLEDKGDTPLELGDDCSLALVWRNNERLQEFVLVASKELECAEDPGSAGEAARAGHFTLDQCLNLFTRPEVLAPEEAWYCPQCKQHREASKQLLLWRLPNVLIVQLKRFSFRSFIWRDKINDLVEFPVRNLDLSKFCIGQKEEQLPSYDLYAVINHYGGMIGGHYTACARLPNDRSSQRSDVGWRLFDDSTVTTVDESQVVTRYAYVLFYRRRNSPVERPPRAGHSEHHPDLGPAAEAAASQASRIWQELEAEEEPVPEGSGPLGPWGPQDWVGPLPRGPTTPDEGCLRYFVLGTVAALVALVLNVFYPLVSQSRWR
Outline: (§1)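 Each value is an average log2 ratio of fragment to vehicle, tested by unpaired t-test. The underlying Spectronaut label-free quantities were global-median-normalised, and only proteins with ≥2 unique peptides were included. Triplicate HEK293T lysate samples (495 µg) were exposed to fragment at 200 µM or vehicle for 3 h, then to Biotin-Ahx-Ub-VS at 0.5 µM final for 1 h, before NeutrAvidin enrichment of labelled DUBs, LysC and trypsin digestion, and diaPASEF LC-MS/MS.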

[2] = biological target: T2, USP22 (UniProt Q9UPT9)
T2 sequence (whole entry): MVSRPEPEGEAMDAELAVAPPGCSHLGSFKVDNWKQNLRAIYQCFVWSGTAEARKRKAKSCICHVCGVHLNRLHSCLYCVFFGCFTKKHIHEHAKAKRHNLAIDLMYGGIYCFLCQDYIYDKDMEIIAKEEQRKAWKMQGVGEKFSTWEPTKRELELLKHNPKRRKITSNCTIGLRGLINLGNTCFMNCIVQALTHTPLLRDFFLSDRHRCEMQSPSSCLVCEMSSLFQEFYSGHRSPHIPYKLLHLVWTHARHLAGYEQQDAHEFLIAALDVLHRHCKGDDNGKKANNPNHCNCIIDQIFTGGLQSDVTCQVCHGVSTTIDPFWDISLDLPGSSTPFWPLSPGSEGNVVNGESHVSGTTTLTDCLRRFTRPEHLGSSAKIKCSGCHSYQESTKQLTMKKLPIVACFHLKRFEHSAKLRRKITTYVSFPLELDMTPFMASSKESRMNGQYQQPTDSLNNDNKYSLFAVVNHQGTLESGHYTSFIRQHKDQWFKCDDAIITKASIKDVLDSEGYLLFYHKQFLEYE
Outline: as §1

[3] = biological target: USP24 (UniProt Q9UPU5)
Outline: as §1

[4] = biological target: T3, USP25 (UniProt Q9UHP3)
T3 sequence (whole entry): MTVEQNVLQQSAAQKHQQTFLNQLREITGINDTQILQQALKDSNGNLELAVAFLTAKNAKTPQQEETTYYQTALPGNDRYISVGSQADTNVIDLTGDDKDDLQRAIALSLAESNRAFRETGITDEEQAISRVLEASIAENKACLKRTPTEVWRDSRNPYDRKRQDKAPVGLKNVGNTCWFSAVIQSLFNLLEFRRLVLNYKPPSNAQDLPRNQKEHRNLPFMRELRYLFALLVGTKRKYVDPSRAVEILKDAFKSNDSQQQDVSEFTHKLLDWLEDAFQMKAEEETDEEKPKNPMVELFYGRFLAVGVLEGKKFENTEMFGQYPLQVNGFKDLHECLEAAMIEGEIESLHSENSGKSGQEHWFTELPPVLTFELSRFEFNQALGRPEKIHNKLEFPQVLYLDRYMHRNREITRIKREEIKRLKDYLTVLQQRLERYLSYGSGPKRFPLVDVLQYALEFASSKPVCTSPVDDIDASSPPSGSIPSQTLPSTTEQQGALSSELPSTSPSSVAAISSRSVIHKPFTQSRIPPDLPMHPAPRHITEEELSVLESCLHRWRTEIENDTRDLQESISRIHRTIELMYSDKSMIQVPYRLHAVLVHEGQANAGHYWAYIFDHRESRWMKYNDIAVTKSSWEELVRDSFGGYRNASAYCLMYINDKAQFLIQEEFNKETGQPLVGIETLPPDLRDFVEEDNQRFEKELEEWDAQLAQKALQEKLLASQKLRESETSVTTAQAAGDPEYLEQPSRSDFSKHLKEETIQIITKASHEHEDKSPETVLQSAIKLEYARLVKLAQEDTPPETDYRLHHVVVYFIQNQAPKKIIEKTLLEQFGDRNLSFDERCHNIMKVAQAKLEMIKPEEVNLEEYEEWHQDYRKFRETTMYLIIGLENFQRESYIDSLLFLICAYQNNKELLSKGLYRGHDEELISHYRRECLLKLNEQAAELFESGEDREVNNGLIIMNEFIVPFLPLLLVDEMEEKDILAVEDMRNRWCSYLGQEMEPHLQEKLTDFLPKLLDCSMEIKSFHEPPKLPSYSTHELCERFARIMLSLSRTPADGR
Outline: as §1

[5] = biological target: T4, USP28 (UniProt Q96RU2)
T4 sequence (whole entry): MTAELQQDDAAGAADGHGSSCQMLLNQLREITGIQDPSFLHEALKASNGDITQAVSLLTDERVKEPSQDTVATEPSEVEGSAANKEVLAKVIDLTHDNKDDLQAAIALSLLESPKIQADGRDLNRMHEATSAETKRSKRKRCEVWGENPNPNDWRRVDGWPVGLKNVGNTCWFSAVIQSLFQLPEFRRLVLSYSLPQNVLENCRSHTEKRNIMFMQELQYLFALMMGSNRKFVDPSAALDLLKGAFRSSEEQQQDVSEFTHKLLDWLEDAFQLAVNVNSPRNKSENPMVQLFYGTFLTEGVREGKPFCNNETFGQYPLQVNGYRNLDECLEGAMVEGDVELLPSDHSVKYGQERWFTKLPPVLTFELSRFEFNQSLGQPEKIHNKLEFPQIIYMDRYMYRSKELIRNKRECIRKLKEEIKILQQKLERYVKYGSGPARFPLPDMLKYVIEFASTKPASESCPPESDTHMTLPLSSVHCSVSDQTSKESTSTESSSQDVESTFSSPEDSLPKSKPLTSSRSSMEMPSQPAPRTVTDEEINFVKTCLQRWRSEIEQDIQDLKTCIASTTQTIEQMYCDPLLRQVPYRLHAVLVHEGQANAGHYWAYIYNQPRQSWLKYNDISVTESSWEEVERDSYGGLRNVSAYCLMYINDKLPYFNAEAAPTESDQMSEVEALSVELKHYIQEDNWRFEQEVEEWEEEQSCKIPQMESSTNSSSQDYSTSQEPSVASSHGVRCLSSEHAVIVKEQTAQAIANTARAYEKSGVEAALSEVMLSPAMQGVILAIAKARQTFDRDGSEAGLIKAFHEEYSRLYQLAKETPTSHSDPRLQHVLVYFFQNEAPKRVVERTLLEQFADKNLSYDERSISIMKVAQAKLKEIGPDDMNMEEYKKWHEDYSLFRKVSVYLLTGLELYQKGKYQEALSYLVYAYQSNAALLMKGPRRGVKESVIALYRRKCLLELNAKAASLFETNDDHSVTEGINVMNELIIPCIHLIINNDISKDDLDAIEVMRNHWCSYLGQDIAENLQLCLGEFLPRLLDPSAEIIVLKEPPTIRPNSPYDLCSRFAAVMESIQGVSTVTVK
Outline: as §1

Measured: log2 ratio of Biotin-Ahx-Ub-VS probe labelling

Chain of USP24 (Q9UPU5 whole entry): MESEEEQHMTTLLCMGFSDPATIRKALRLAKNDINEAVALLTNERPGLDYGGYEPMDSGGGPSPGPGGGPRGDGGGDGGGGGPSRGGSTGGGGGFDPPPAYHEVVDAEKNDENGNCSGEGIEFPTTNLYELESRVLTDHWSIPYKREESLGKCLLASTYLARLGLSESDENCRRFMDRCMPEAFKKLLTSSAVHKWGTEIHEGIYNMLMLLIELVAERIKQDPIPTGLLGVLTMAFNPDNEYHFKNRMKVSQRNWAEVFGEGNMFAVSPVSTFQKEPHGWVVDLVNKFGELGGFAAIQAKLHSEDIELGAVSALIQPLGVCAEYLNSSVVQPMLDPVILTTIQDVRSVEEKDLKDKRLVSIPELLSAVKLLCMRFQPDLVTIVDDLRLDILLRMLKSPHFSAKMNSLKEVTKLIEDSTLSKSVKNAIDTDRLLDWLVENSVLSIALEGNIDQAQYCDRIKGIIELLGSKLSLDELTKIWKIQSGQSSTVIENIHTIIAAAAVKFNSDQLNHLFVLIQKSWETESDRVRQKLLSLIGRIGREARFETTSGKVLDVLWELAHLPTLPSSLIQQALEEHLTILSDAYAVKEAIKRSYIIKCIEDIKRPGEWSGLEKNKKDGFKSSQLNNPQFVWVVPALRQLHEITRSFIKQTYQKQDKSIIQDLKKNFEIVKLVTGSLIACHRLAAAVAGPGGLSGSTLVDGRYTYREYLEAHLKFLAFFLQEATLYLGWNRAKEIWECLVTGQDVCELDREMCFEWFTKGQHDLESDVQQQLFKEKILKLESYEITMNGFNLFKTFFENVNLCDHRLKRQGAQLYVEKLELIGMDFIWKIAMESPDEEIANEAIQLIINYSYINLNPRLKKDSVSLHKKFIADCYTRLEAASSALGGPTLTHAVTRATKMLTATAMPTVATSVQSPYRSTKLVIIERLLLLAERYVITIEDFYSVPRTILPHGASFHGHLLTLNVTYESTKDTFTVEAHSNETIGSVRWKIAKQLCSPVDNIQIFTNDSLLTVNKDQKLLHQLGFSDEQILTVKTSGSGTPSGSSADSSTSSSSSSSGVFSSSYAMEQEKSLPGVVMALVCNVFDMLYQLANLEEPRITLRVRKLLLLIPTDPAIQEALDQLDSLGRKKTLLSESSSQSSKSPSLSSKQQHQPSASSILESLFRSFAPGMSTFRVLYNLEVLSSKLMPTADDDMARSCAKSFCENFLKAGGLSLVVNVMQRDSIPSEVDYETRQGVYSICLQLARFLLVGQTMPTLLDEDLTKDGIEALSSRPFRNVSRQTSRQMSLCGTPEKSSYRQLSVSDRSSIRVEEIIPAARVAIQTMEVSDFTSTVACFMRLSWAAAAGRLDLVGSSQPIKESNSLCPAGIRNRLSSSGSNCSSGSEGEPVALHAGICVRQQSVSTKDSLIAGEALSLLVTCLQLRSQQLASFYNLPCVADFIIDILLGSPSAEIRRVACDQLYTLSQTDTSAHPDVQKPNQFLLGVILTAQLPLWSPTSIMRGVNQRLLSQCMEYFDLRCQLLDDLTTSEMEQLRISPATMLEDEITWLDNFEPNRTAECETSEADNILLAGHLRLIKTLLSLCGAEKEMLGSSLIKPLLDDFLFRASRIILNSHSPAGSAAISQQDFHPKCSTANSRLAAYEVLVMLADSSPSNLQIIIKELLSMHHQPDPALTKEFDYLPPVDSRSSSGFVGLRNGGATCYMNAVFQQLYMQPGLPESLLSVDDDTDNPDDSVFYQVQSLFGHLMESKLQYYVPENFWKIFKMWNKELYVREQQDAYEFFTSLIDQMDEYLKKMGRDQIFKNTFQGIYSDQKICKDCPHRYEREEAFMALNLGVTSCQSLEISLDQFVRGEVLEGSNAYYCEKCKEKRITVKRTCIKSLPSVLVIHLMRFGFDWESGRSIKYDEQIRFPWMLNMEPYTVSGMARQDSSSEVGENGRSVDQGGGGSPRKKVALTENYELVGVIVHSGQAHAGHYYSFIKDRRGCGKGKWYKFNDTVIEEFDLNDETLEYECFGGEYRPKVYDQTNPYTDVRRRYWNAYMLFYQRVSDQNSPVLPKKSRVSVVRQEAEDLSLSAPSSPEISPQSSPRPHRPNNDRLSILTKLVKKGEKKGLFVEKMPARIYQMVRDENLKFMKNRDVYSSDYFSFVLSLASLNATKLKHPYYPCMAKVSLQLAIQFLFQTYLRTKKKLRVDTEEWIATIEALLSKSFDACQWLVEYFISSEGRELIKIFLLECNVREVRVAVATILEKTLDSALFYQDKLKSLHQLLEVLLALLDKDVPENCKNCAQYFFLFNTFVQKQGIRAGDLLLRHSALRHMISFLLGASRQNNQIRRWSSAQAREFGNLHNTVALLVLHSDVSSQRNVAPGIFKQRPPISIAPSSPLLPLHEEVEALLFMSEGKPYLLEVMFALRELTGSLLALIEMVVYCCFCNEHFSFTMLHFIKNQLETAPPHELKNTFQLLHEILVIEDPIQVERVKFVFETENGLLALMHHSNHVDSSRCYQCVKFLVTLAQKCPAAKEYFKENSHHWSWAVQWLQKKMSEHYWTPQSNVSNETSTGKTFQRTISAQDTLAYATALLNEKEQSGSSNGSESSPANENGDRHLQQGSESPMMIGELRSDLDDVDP

Cl.Cn1nccc1C(NC(=O)CCl)c1ccccc1 (stereo not given)
inactive: [1] -0.0802 | [2] -0.153 | [3] -0.00471 | [4] -0.455 | [5] -0.472
